Source: PubChem BioAssay (National Center for Advancing Translational Sciences (NCATS))
Pf growth 48h = Primary qHTS for delayed death inhibitors of the malarial parasite plastid, 48 hour incubation | Potency, µM (top dose mostly 28.7 µM), for inactives: top-dose activity change, negative = inhibition, usual class: inhibitors | P. falciparum luciferase growth in erythrocytes, 48 h | AID 504832, 2011 | actives 5.9% (n = 310,000)
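Compounds are pin-transferred into medium, infected erythrocytes (2% hematocrit, 0.1% parasitemia final) are added, and plates sit one parasite generation at 37 C in 5% CO2. Detection reagent is then added and luminescence measured.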
AMA1-RON2 inh = qHTS for Inhibitors of AMA1-RON; Towards Development of Antimalarial Drug Lead: Primary Screen | Plasmodium falciparum AMA1 (3D7) - RON2 peptide interaction | AlphaScreen AMA1-biotinylated RON2 peptide binding | Potency, µM (top dose mostly 58.2 µM), without a hit: at the top dose activity change, negative = inhibition, most hits filed as inhibitors | actives 0.2% (n = 360,000) | AID 720542, 2013;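 also: 0% = vehicle wells and -100% = peptide control; nearly all actives have a fitted effect of over 45% in size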
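AMA1 (3D7) with his tag at 25 nM final met compounds first, then biotinylated RON2 peptide at 25 nM; detection used donor plus acceptor beads, 10 µg/mL apiece, read by AlphaScreen after 30 min at room temperature.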
Pf growth 96h = Primary qHTS for delayed death inhibitors of the malarial parasite plastid, 96 hour incubation | P. falciparum luciferase reporter growth, 96 h | Potency, µM (titrated, usually from 28.7 µM), without a hit: at the highest dose activity change, negative = inhibition, usual class: inhibitors | actives 6.9% (n = 320,000) | AID 504834, 2011
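P. falciparum expressing integrated firefly luciferase, in erythrocytes at 2% hematocrit, 0.05% parasitemia, incubated with compounds 96 h at 37 C, 5% CO2. Growth inhibition read as loss of luminescence; two-generation exposure targets delayed-death apicoplast inhibitors.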
HCV inh = qHTS Assay for Inhibitors of Hepatitis C Virus (HCV); Potency, µM (titrated, usually from 41.8 µM), without a hit: top-dose activity change, negative = inhibition, usual class: inhibitors; Huh7.5.1 HCVcc-Cre infection, luciferase reporter, 44 h; AID 651820, 2012; actives 3.4% (n = 340,000)
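Cells seeded at 1,000/well and cultured 4 h, then compounds added followed by HCVcc-Cre virus (~0.5 moi). After 44 h further culture, luciferase substrate was added, plates held 15 min at room temperature, and luminescence read for 15 sec.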
Numbers without * were called inactive; [ ] = dose if it differs, or a comment. An excerpt weighted towards active compounds, which were near 11% of everything screened. Calls follow the shape of the dose curve; as a rule, active = well fitted curve in the direction sought with a large enough effect; inconclusive = small, poorly fitted or top-dose-only effect, or another doubt; inactive = no such curve, though single readings can be large; an effect the other way counts as inactive or inconclusive. Unless noted, % is scaled to controls: 0 for no effect and ±100 for the full control effect; potency is read from the fitted curve at half-maximal effect.

COc1cccc(/C=N/NC(=O)c2c(-c3ccccc3)noc2C)c1O was read as Pf growth 48h 5.9µM*, AMA1-RON2 inh 82%, Pf growth 96h inconclusive and HCV inh inconclusive.
For Cc1nonc1NC(=O)OC1CCCCC1 the results were Pf growth 48h inconclusive, AMA1-RON2 inh 25%, Pf growth 96h 1µM* and HCV inh -4%.
Screening COc1cccc2cc(-c3cc(=O)oc4cc(C)c(OCC(C)=O)cc34)oc12 returned Pf growth 48h 19%, AMA1-RON2 inh 0%, Pf growth 96h -6% and HCV inh inconclusive.
For CC(NC(=O)c1ccco1)C(=O)N1CCN(c2ccccc2)CC1 (stereo not given) the results were Pf growth 48h -7%, AMA1-RON2 inh 24%, Pf growth 96h 18% and HCV inh -2%.
`CCOC(=O)COc1ccccc1/C=C1/NC(=O)NC1=O` gave Pf growth 48h 14%, AMA1-RON2 inh -3%, Pf growth 96h 10µM* and HCV inh -15%.
`COc1cccc(-c2cc(C(F)(F)F)nc(-n3cc(C)cn3)n2)c1` gave Pf growth 48h inconclusive, AMA1-RON2 inh 11%, Pf growth 96h 0% and HCV inh 10µM*.
For CC(=O)Nc1cccc(Oc2ccc3c(c2)C(=O)NC3=O)c1 the results were Pf growth 48h 17%, AMA1-RON2 inh -11%, Pf growth 96h 37% and HCV inh 24%.
N#Cc1ncc(-c2ccc3c(c2)OCCOCCOCCOCCOCCO3)nc1C#N was read as Pf growth 48h inconclusive, AMA1-RON2 inh -10%, Pf growth 96h 12µM* and HCV inh inconclusive.
`Cc1ccc(CNC(=O)CCS(=O)(=O)c2ccc3c(c2)NC(=O)C(C)S3)cc1` (stereo not given) gave Pf growth 48h -10%, AMA1-RON2 inh 34%, Pf growth 96h -12% and HCV inh -9%.
`O=C(NN1c2ccccc2CCc2ccccc21)c1ccccc1Br` gave Pf growth 48h inconclusive, AMA1-RON2 inh 0%, Pf growth 96h 12µM* and HCV inh 2%.
`Nc1nc(-c2ccc3c(c2)OCCO3)cs1` gave Pf growth 48h 100%, AMA1-RON2 inh -4% and HCV inh inconclusive.
For COc1cccc(-n2c(SCC(=O)NCc3ccco3)nnc2-c2c[nH]c3ccccc23)c1 the results were Pf growth 48h inconclusive, AMA1-RON2 inh -9%, Pf growth 96h inconclusive and HCV inh -5%.
O=[N+]([O-])c1cc(Cl)cc(/C=N/NC(=S)Nc2ccc(S(=O)(=O)N3CCOCC3)cc2)c1O was read as Pf growth 48h 0.47µM*, AMA1-RON2 inh 10µM*, Pf growth 96h inconclusive and HCV inh -3%.
For Cc1ccc(C(=O)Nc2ncccc2C)cc1S(=O)(=O)N1CCCCC1 the results were Pf growth 48h inconclusive, AMA1-RON2 inh 65%, Pf growth 96h -17% and HCV inh 23%.
Screening COc1ccc(Cn2c(=S)[nH]c3ccsc3c2=O)cc1 returned Pf growth 48h 16%, AMA1-RON2 inh 70%, Pf growth 96h inconclusive and HCV inh 5%.
Screening O=C(CSc1nnc(C2CC2)n1Cc1ccccc1)N1CCNC1=O returned AMA1-RON2 inh -1% and HCV inh 11%.
For O=C(Nc1ccn(CCCN2CCN(c3ccccn3)CC2)c(=O)n1)OCc1ccccc1 the results were AMA1-RON2 inh 5% and HCV inh -69%.
`COc1ccc(/C=C2/C(=O)OCc3cc(OC)c(OC)cc32)cc1` gave Pf growth 48h 0%, AMA1-RON2 inh 9%, Pf growth 96h -50% and HCV inh inconclusive.
Fc1ccc(NC(=S)Nc2cc(-c3ccccc3)[nH]n2)cc1Cl was read as Pf growth 48h 10µM*, AMA1-RON2 inh 16%, Pf growth 96h 25% and HCV inh inconclusive.
`Cc1c(C(=O)OCC(=O)NCc2ccco2)cccc1[N+](=O)[O-]` gave Pf growth 48h -12%, AMA1-RON2 inh -21%, Pf growth 96h -5% and HCV inh -8%.
Cc1cc2c(cc1C)C(=O)C(Br)=C(N)C2=O was read as AMA1-RON2 inh -8% and HCV inh inconclusive.
CC1=[N+](C)c2c(ccc3cccnc23)C1(C)C was read as Pf growth 48h inconclusive, AMA1-RON2 inh -11%, Pf growth 96h 45% and HCV inh inconclusive.
Cc1ccc(C)c(Cn2c3ccccc3c3cnn(CC(=O)NCCCN4CCOCC4)c(=O)c32)c1 was read as Pf growth 48h 13µM*, AMA1-RON2 inh 11%, Pf growth 96h inconclusive and HCV inh -24%.
For COc1ccc2cc(-c3[nH]ncc3CN3CCCC3c3nonc3C)ccc2c1 (stereo not given) the results were Pf growth 48h -22%, AMA1-RON2 inh -7%, Pf growth 96h 4.7µM* and HCV inh inconclusive.
Cc1c(C)n2c(SCC(=O)Nc3ccc4c(c3)OCCO4)nnc2[nH]c1=O was read as Pf growth 48h 9.3µM*, AMA1-RON2 inh -12%, Pf growth 96h inconclusive and HCV inh 10%.
For Cc1ccc2cc(CCNC(=O)c3ccc(S(=O)(=O)N4CCOCC4)cc3)c(=O)[nH]c2c1 the results were Pf growth 48h inconclusive, AMA1-RON2 inh -2% and Pf growth 96h 13µM*.
For CC1Sc2ccc(S(=O)(=O)N3CCN(c4cccc(Cl)c4)CC3)cc2NC1=O (stereo not given) the results were Pf growth 48h 0%, AMA1-RON2 inh -5%, Pf growth 96h 12µM* and HCV inh inconclusive.
Screening CCCC(C)C(=O)Nc1nc(C)c(-c2csc(Nc3cc(OC)ccc3OC)n2)s1 (stereo not given) returned Pf growth 48h 6.6µM*, AMA1-RON2 inh 0%, Pf growth 96h 9.3µM* and HCV inh inconclusive.
`Cc1nc(SCC(=O)c2cc(C)n(C3CC3)c2C)c2ccccc2n1` gave AMA1-RON2 inh 8%.
`Cc1cc2c(ncn2Cc2ccccc2)c(N)c1C` gave Pf growth 48h inconclusive, AMA1-RON2 inh -4%, Pf growth 96h inconclusive and HCV inh 10%.
`Cn1cc(CC(=O)NCCN2CCOCC2)c2ccccc21` gave Pf growth 48h 9%, AMA1-RON2 inh -8%, Pf growth 96h inconclusive and HCV inh inconclusive.
For CCOC(=O)C(=Nc1ccc(Cl)cc1)NO the results were Pf growth 48h 7%, AMA1-RON2 inh 17%[11.6 µM], Pf growth 96h -15% and HCV inh -5%.
